Screening data as filed in PubChem BioAssay.
PNC assembly inh = High Content Assay for Compounds that inhibit the Assembly of the Perinucleolar Compartment; AID 2417, 2010; hit rate 3.1% among 140,000; activity change (PNC), negative = inhibition, % at 10 µM; PC3M PTB-GFP, PNC prevalence imaging, 16 h; stronger effect = lower value;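 active means readout at or below -70, meaning at least 70% loss of cells showing the perinucleolar compartment, a nuclear body marking cancer cells; inconclusive means readout between -30 and a set limit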;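 further: plate controls were DMSO wells for no effect and camptothecin positive control wells for full effect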
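PC3M cells stably expressing PTB-GFP, 750–1000 cells/well, treated 16 h at 37 °C with compound (23 nl of library stock), in duplicate. After paraformaldehyde fixation and Hoechst stain, imaged at 20x; PNC prevalence scored by image analysis.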
12-hLO inh = qHTS Assay for Inhibitors of 12-hLO (12-human lipoxygenase). Potency, µM (titrated, usually from 57.1 µM), inactives show top-dose activity change, negative = inhibition, most hits filed as inhibitors. AID 1452, 2008. purified 12-hLO, xylenol orange hydroperoxide absorbance. hit rate 0.12% among 150,000; further: potency means the concentration at half of the fitted maximal effect; nearly all actives have a fitted effect of over 55% in size
Target sequence (P18054 whole entry, looked up): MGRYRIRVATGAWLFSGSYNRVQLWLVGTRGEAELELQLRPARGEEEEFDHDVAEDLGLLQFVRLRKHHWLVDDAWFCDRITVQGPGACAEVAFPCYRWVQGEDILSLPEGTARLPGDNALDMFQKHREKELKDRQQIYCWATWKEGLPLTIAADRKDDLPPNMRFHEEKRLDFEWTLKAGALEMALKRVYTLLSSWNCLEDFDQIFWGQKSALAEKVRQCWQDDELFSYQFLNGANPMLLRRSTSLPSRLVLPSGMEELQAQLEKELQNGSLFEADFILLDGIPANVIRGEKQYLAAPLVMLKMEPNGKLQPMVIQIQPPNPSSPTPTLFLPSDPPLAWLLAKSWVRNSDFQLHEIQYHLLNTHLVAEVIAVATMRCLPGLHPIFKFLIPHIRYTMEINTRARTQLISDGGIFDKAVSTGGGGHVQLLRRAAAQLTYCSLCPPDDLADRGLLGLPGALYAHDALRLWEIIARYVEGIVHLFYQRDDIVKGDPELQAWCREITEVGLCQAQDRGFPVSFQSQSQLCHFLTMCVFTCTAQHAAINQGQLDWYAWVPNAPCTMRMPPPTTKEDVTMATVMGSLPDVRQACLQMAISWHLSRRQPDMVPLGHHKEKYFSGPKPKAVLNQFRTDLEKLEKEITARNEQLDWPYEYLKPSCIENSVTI
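Lipoxygenase turnover measured by absorbance at 573 and 405 nm after Fe-XO development. Human 12hLO 150 nM, arachidonate 40 uM, pH 7.0 Hepes buffer with detergent; 15 min compound preincubation, 30 min reaction.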
ALOX15B inhib = qHTS Assay for Inhibitors of 15-hLO-2 (15-human lipoxygenase 2); AID 881, 2007; hit rate 0.56% among 110,000; purified 15hLO-2, xylenol orange hydroperoxide absorbance; Polyunsaturated fatty acid lipoxygenase ALOX15B (Homo sapiens), O15296; Potency, µM (highest dose often 57.1 µM), for inactives: top-dose activity change, negative = inhibition, usual class: inhibitors; further: potency means the concentration at half of the fitted maximal effect; nearly all actives have a fitted effect of over 60% in size
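Purified human 15hLO-2 (50 nM) preincubated 15 min with compound, then 45 uM arachidonic acid for 90 min at RT in 25 mM Hepes pH 7.5, 0.01% Triton X-100. Hydroperoxide detected by Fe-xylenol orange; 573/405 nm absorbance ratio.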
* hit, by the source's call; ? = inconclusive; . = no result given; [ ] = dose if it differs, or a comment. The list is not random: actives were taken first. Their share in the collection is about 3.1%. Unless noted, the call rests on the fitted dose curve; in most records, active means well fitted curve in the direction sought with a large enough effect; inconclusive means small, poorly fitted or top-dose-only effect, or another doubt; inactive means no such curve, though single readings can be large; an effect the other way counts as inactive or inconclusive. Unless noted, on the % scale 0 is the no-effect control and ±100 the full control effect.

SMILES	PNC assembly inh	12-hLO inh	ALOX15B inhib
CN1CCN(C(CNS(=O)(=O)c2ccc(Cl)cc2)c2cccnc2)CC1 (centres undefined)	-100*	3%	.
CCCCc1cc2c(cn1)=C(OC(=O)c1cccs1)C(C)(OC(=O)CC)C(=O)C=2 (centres undefined)	.	-6%[11.4 µM]	.
CC(=O)N(C(C)=O)c1c(C#N)c(C)n(-c2ccccc2)c1C(=O)c1ccccc1	-93*	-5%	1%
COc1ccc(C(=O)NC2CCCCCC2)cc1S(=O)(=O)N1CCCc2ccccc21	13	1%	0%
COC(=O)c1cc2cc(NS(=O)(=O)c3ccc(C)cc3)ccc2s1	-100*	-19%	.
COc1ccc(-c2noc(CN(C)S(=O)(=O)c3ccc(Cl)cc3)n2)cc1OC	-92*	-6%	6%
O=C(c1ccccc1)[C@@H]1O[C@H]1c1ccc(-c2ccccc2)cc1	.	-4%	22%
CCn1c(/C=N/Nc2ccc(C(=O)O)cc2)nc2ccccc21	?	2%	.
COc1cc(NC(=S)NCCC(c2ccccc2)c2ccccc2)c(OC)cc1Cl	74	22µM*	.
O=C1Nc2ccccc2Oc2cc([N+](=O)[O-])cc(Oc3ccccc3)c21	14	-5%	.
CC(=O)c1cccc(N(CC(=O)NCC2CCCO2)C(=O)CCC(=O)Nc2cc(C)on2)c1 (centres undefined)	-100*	-2%	6%
O=C(c1ccc2c(c1)OCO2)N1CCCCC1	.	-2%	8%
O=C(O)c1cc2ccccc2c(Cc2cc3ccccc3c(C(=O)O)c2O)c1O (tested in a mixture with another compound)	.	-5%[25.6 µM]	-6%[25.6 µM]
C(=N\N1CCN(Cc2ccccc2)CC1)/c1cccnc1	-116*	-2%	.
CCn1cc(SCC(=O)N2CCOCC2)c2ccccc21	?	2%	-5%
COc1ccc(CN(C(=O)c2cc3ccccc3oc2=O)C2CCCC2)cc1	76	0%	.
O=C(C1CCN(S(=O)(=O)c2ccc(Cl)cc2)CC1)N1CCOCC1	?	0%	0%
CC(C)=NNc1nc(-c2ccccc2)cs1	17	?	.
Cc1cc(/C=N/NC(N)=S)c(C)n1-c1ccc(Cl)cc1	84	?	.
CC[N+](C)(CC)CCN1C(=O)c2ccccc2S1(=O)=O	.	3%[11.4 µM]	1%[11.4 µM]
O=C(Nc1ccccc1)c1cc(Cl)nc2ccccc12	-100*	0%	.
COC(=O)c1ccc(C#CC(NP(=O)(c2ccccc2)c2ccccc2)c2ccccc2)cc1 (centres undefined)	.	-8%	20%
Cc1ccc(Nc2nc(CSc3nnc(-c4ccccc4C)n3C)cs2)cc1	-107*	-3%	.
COc1ccc(CCNc2oc(-c3cccc4ccccc34)nc2P(=O)(OC)OC)cc1OC	-2	-2%	.
Cc1ccc(N(CC(=O)NCc2cccs2)S(=O)(=O)c2cccs2)cc1	-83*	9%	19%
SMILES	PNC assembly inh	12-hLO inh	ALOX15B inhib
Cc1noc(C)c1-c1nc(N(C)C)c2ccccc2n1	.	.	-23%
C=C(N(C)C)[C@]1(C)C[C@H]1[C@H](NC(=O)CNC(=O)OCc1ccccc1)c1ccccc1	.	2%	-6%
COc1ccc2[nH]cc(CCNc3nc(-c4ccccc4CN(C)C)nc4ccccc34)c2c1	.	-11%	43%
O=C(CSc1oc(-c2ccc(F)cc2)nc1S(=O)(=O)c1ccccc1)NCC1CCCO1 (centres undefined)	-119*	-5%	.
CCCOc1ccc(C(=O)C(CN2CCCC2)c2ccccc2)cc1 (centres undefined)	-113*	-2%	.
Cc1ccc(-c2cc(C(F)F)n3ncc(C(=O)N4CCN5CCCC5C4)c3n2)cc1 (centres undefined)	-4	-5%	4%
O=C(O)CP(=O)(O)O	20	0%	-3%[11.4 µM]
CCCCc1nc2ccn(CC(=O)N(C)C)c(=O)c2n1Cc1ccc(-c2ccccc2-c2nn[nH]n2)cc1	.	-2%[0.00818 µM]	0%[0.0915 µM]
CC1=NN(c2ccccc2)C(=O)/C1=C\C=C1/N(C)c2ccccc2C1(C)C	-25	-1%	.
O=S(=O)(CCn1cccc1)CCn1cccc1	-100*	-3%	.
Oc1ccccc1NCC(O)Cn1ccc2ccccc21 (centres undefined)	10	-26%	13µM*
N#Cc1ccc(CN2CC[C@@]3(CCCN(C(=O)c4ccncc4)C3)C2)cc1	.	1%	11%
CC(=O)c1cccc(NS(=O)(=O)c2c(C)n[nH]c2C)c1	?	-5%	-3%
O=C(O)CCCSc1nc2ccccc2s1	.	-2%[11.4 µM]	-3%[11.4 µM]
COc1ccc(C)cc1NC(=O)Nc1ccccc1	26	6%	5%
CCC(c1ccc(O)cc1)C(CC)c1ccc(O)cc1 (centres undefined)	.	-23%	?
CC(=O)c1sc(NC(=O)c2ccc(Cn3cc(Br)cn3)o2)nc1C	15	-1%	0%
C1=C(CN2CCOCC2)COc2c1cccc2OC[C@@H]1CNCCO1	.	0%	21%
O=C(NCCN1CCOCC1)c1ccc(F)cc1	15	-6%	0%
COC(=O)CCCC1=CC2=C(c3ccccc3)C(=O)C(C)(OC(=O)C3CCCC3)C(=O)C2=CN1CCCOC(C)C (centres undefined)	.	13%[11.4 µM]	.
Cc1nn(C)cc1C(=O)Nc1cc(Oc2ccc(Cl)cc2)cc([N+](=O)[O-])c1	-29	-8%	-2%
CCCCCSc1nc2c(c(=O)[nH]c(=O)n2C)n1C	-8	-5%	2%
O=S(=O)(c1ccc2c(c1)oc1ccccc12)N1CCOCC1	-81*	2%	4%
COc1ccc(C(=O)CCN2CCCCCC2)cc1	10	-2%	-23%
CSc1nc2sc3c(c2c(=O)n1C)CCCC3	-87*	0%	4%
SMILES	PNC assembly inh	12-hLO inh	ALOX15B inhib
Cc1cc2cc(CNC(=O)c3ccc4c(c3)OCO4)ccc2[nH]1	?	-13%	-5%
Cc1csc(NC(=O)CSc2nnc3ncccn23)n1	?	0%	-3%
COc1ccccc1NC(=O)CN1C(=O)CCS(=O)(=O)c2ccccc21	?	5%	.
CCOc1ccc(C(CC(=O)O)NC(=O)c2cccs2)cc1 (centres undefined)	8	0%	.
N#Cc1cccc(NC(=O)CSc2ccccc2)c1	-15	-12%	-2%
Cc1occc1C(=O)N1CCN(C(=O)C2CCCO2)CC1 (centres undefined)	-8	-1%	-5%
COc1ccc(CCC(=O)NC2=NCCS2)cc1OC	-100*	-3%	5%
Cc1cccc2cc(CN(CC3CCCO3)C(=S)NCc3ccco3)c(=O)[nH]c12 (centres undefined)	12	3%	.
C[C@H](CN(C)C)C(O)(c1ccccc1)c1ccccc1	.	3%[11.4 µM]	-2%[11.4 µM]
COc1ccc(NC2CC(=O)N(C(C)C)C2=O)cc1 (centres undefined)	?	-16%	-4%
COc1ccc(OC)c(S(=O)(=O)Nc2ccc(Oc3ccccc3)cc2)c1	0	?	-7%
Cc1ccc(C2=Nc3ccccc3S[C@@H](c3cccc([N+](=O)[O-])c3)C2)cc1	.	-10%[11.4 µM]	-24%[11.4 µM]
CC(=O)OCC(=O)NCC(=O)c1c[nH]c2ccccc12	-100*	-1%	.
